Potency data for seven compounds are collected here from PubChem BioAssay (NCATS).

Structures are written as SMILES. Results filed as inconclusive are left out. Activity calls are given as the source filed them. Unless noted, the call rests on the fitted dose curve; in most records, active means well fitted inhibition curve with a large enough effect; inconclusive means small, poorly fitted or top-dose-only effect; inactive means flat fitted curve, though single readings scatter.

A short description of test [1]: S16 Schwann cell PMP22 intronic element beta-lactamase assay (AID 624044; calls by dose curve; further: nearly all actives have a fitted effect of over 15% in size). The settings on record: S16 rat Schwann cells, PMP22 element beta-lactamase FRET, 24 h; ratio activity, negative = inhibition: at 38.3 µM (top of the series) unless noted. The essentials: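 Rat S16 Schwann cells with beta-Lac driven by a PMP22 intronic element, compound-treated 24 h at 37 °C. LiveBLAzer FRET B/G read: 460 nm normalized to potassium clavulanate vs DMSO; 535 nm FRET as viability; concentration-effect curves classified.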

Test [2] concerns 3D7. Kind of test: qHTS profiling for inhibitors of Plasmodium falciparum proliferation (AID 504749). Further: nearly all actives have a fitted effect of over 60% in size. Further: potency means the concentration at half of the fitted maximal effect. The settings on record: P. falciparum in erythrocytes, SYBR Green DNA, 72 h; series mostly up to 28.7 µM. The method, boiled down: (§1)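 P. falciparum-infected erythrocytes (0.3% parasitemia, 2.5% hematocrit final) were exposed to compounds for 72 h at 37 C in 5% CO2, then lysed with SYBR Green buffer overnight at room temperature; parasite DNA fluorescence was normalized to artemisinin and DMSO controls.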
(qHTS replaces the single test concentration by a dilution series.)

Test [3] relates to ATS95. The description is as above. To be noted: P. falciparum in erythrocytes, SYBR Green DNA, 72 h; series mostly up to 28.7 µM. The method, boiled down: as §1
In test [4] the test system is CP185. Described as above. To be noted: P. falciparum in erythrocytes, SYBR Green DNA, 72 h; series mostly up to 28.7 µM. The method, boiled down:
as §1

For test [5], the system named is CP201. The description is as above. The settings on record: P. falciparum in erythrocytes, SYBR Green DNA, 72 h; series mostly up to 28.7 µM. The method, boiled down:
as §1

Test [6] has as its system CP211. The description is as above. To be noted: P. falciparum in erythrocytes, SYBR Green DNA, 72 h; series mostly up to 28.7 µM. The essentials:
as §1

Test [7] deals with CP217. Described as above. To be noted: P. falciparum in erythrocytes, SYBR Green DNA, 72 h; series mostly up to 28.7 µM. The method, boiled down: as §1
The subject of test [8] is CP238. Described as above. The settings on record: P. falciparum in erythrocytes, SYBR Green DNA, 72 h; series mostly up to 28.7 µM. The essentials: as §1
Test [9] concerns CP252. Described as above. To be noted: P. falciparum in erythrocytes, SYBR Green DNA, 72 h; series mostly up to 12.8 µM. The method, boiled down: as §1
Test [10] deals with CP256. The description is as above. The settings on record: P. falciparum in erythrocytes, SYBR Green DNA, 72 h; series mostly up to 28.7 µM. The method, boiled down: as §1
Test [11] has as its system CP266. The description is as above. The settings on record: P. falciparum in erythrocytes, SYBR Green DNA, 72 h; series mostly up to 12.8 µM. The method, boiled down:
as §1

Test [12] deals with CP269. The test is described as above. The settings on record: P. falciparum in erythrocytes, SYBR Green DNA, 72 h; series mostly up to 28.7 µM. The method, boiled down: as §1
Test [13] relates to CP297. The description is as above. The settings on record: P. falciparum in erythrocytes, SYBR Green DNA, 72 h; series mostly up to 28.7 µM. The method, boiled down:
as §1

The test system of test [14] is CP305. Described as above. The settings on record: P. falciparum in erythrocytes, SYBR Green DNA, 72 h; series mostly up to 28.7 µM. The essentials:
as §1

Test [15] has as its system CP315. Described as above. The settings on record: P. falciparum in erythrocytes, SYBR Green DNA, 72 h; series mostly up to 28.7 µM. The essentials:
as §1

In test [16] the test system is CP329. Described as above. The settings on record: P. falciparum in erythrocytes, SYBR Green DNA, 72 h; series mostly up to 28.7 µM. The essentials:
as §1

Test [17] relates to DIV30. The description is as above. The settings on record: P. falciparum in erythrocytes, SYBR Green DNA, 72 h; series mostly up to 28.7 µM. The method, boiled down: as §1
In test [18] the test system is ECU. The test is described as above. The settings on record: P. falciparum in erythrocytes, SYBR Green DNA, 72 h; series mostly up to 28.7 µM. The essentials: as §1
Test [19] concerns HB3. Described as above. To be noted: P. falciparum in erythrocytes, SYBR Green DNA, 72 h; series mostly up to 28.7 µM. The method, boiled down: as §1
Test [20] relates to N140. The description is as above. The settings on record: P. falciparum in erythrocytes, SYBR Green DNA, 72 h; series mostly up to 28.7 µM. The method, boiled down: as §1

For `CNC[C@H](O)c1ccc(O)cc1`, the Potency result in test [1], in test [2], in test [3], in [4], in [5] and in [6] was “inactive” throughout. The Potency entry in [7], in [8], in [9], in test [10], in test [11] and in [12] was “inactive” each time. In addition, the Potency result in [13], in [14], in test [15], in test [16], in test [17] and in [18] was “inactive” throughout. Further, the Potency result in [19] and in test [20] was “inactive” throughout.

Take `C[N+]1(C)[C@@H]2CC[C@H]1CC(OC(=O)[C@@H](CO)c1ccccc1)C2` (stereo partly drawn): the Potency result in test [1], in test [2], in test [3], in [4], in test [5] and in [6] was “inactive” throughout. Moreover, the Potency entry in test [7], in test [8], in test [9], in test [11], in [12] and in test [13] was “inactive” in each case. Further, the Potency result in test [14], in test [16], in test [17], in test [18], in test [19] and in test [20] was “inactive” in each case.

Regarding `NCC[C@H](O)C(=O)N[C@H]1C[C@@H](N)[C@@H](O[C@H]2O[C@@H](CN)[C@@H](O)[C@@H](O)[C@@H]2N)[C@@H](O[C@H]2O[C@@H](CO)[C@@H](O)[C@@H]2O)[C@@H]1O`, the Potency result in [1], in test [2], in test [3], in test [4], in test [5] and in test [6] was “inactive” in each case. Moreover, the Potency entry in test [7], in test [8], in [9], in test [10], in test [11] and in test [12] was “inactive” each time. The Potency entry in test [13], in test [14], in test [15], in test [16], in test [17] and in test [18] was “inactive” in each case. Besides, the Potency entry in [19] and in [20] was “inactive” in each case.

Turning to `CC(=O)OCC(=O)[C@@H]1CC[C@H]2[C@H]3CC[C@H]4C[C@@H](O)CC[C@]4(C)[C@@H]3C(=O)C[C@@]12C`, the Potency entry in test [1], in [2], in [3], in test [4], in [5] and in [6] was “inactive” each time. Besides, the Potency entry in [7], in test [8], in [9], in test [10], in test [11] and in [12] was “inactive” each time. The Potency entry in test [13], in test [14], in test [15], in test [16], in test [17] and in test [18] was “inactive” in each case. Moreover, the Potency result in test [19] and in test [20] was “inactive” each time.

For `CC[C@]1(c2cccc(O)c2)CCCCN(C)C1`, the Potency result in [1], in test [2], in test [5], in test [7], in [9] and in test [10] was “inactive” throughout. Besides, the Potency result in test [11], in test [15], in [18] and in test [19] was “inactive” each time. Besides, in test [20], the Potency is 3.98 µM (active).

As for `C[N+]1([O-])[C@@H]2CC[C@H]1CC(OC(=O)[C@@H](CO)c1ccccc1)C2` (stereo partly drawn), the Potency result in test [1], in test [2], in [3], in [4], in test [6] and in test [7] was “inactive” in each case. The Potency result in [8], in test [9], in test [10], in test [11], in test [12] and in test [13] was “inactive” throughout. For the same compound, the Potency result in test [14], in [15], in [16], in [17], in test [18] and in test [19] was “inactive” throughout. In addition, the Potency entry in test [20] is “inactive”.

On to `N[C@H]1C[C@H]1c1ccccc1`, for which the Potency entry in test [1], in [2], in test [3], in test [4], in test [5] and in test [6] was “inactive” throughout. The Potency entry in test [7], in test [8], in [9], in [10], in test [11] and in test [12] was “inactive” throughout. The Potency result in test [13], in test [14], in [15], in test [16], in test [17] and in [18] was “inactive” throughout. Moreover, the Potency entry in [19] and in [20] was “inactive” in each case.
